Measurements from PubChem BioAssay (EPA / NIEHS).
Values joined by “and” are separate entries in the source; they are usually repeats but may differ in a detail not shown here. Identical values can stand only once. Results filed as inconclusive are left out. Active and inactive are the calls of the source. Rule for the calls: active = hit-call score of the fitted dose curve at least 0.9, where 1 is the maximum; inconclusive = response in the unintended direction; inactive = score below 0.9.

Assay: CCTE_Shafer_MEA_dev_bursting_electrodes_number: CCTE's Neural Network Formation Assay for Number of Bursting Electrodes, Shafer Lab (AID 2284043)
Method: CCTE_Shafer_MEA_dev assay is conducted using Axion Biosystems 48 well microelectrode array (MEA) plates and Maestro recording system. Each well of the MEA plate contains a grid of 16 microelectrodes embedded in the culture surface. Electrically active cells, such as neurons, can be cultured over the electrodes, and electrical activity in these cells can be recorded extracellularly. The spontaneous firing of neurons is captured from each electrode on a microsecond timescale providing both temporally and spatially precise data. […] The CCTE_Shafer_MEA_dev assay uses primary cultures of rat cortical neurons. Recordings are made on days post-plating 5, 7, 9 and 12. As these cultures mature over time, neural networks develop functional activity and form cohesive networks in which electrical activity can be highly coordinated. CCTE_Shafer_MEA_dev_bursting_electrodes_number is 1 of 19 assay components of the CCTE_Shafer_MEA_dev assay. It measures the number of electrodes in a well with a burst rate of at least 1 burst (temporally-clustered group of action potential firing) every 2 minutes during a recording in a microelectrode array (MEA) using Axion Biosystems Maestro 768 channel amplifier with the AxIS adaptive spike detector. To collapse across multiple recordings made on days post-plating 5, 7, 9 and 12, the trapezoidal area-under-the-curve of the component is calculated.Data from the assay component CCTE_Shafer_MEA_dev_bursting_electrodes_number was analyzed into 1 assay endpoint. This assay endpoint, CCTE_Shafer_MEA_dev_bursting_electrodes_number, was analyzed in the negative analysis fitting direction relative to DMSO as the negative control and baseline of activity. Using a type of functional reporter, gain or loss-of-signal activity can be used to understand electrical activity.
On the day prior to culture, each well was coated thoroughly with 150 uL of 0.05% polyethyleneimine (PEI, Sigma Cat P3143) in 50 mM HEPES (Sigma Cat H7523) at a pH of 8. The plate was incubated at 37C for one hour. PEI was rinsed out with 500 uL of sterile water three times. Plates were stored at 4C until the day of culture. This culture was plated at a seeding density of 1.5 x 10^5 cells/well on a 48-well MEA plate, prepared as described above. Cells were administered via a 25 uL media/laminin ([…]; Sigma Cat L2020-1MG) drop directly onto the microelectrode array, as adding the cells with the laminin results in better attachment than pre-coating with laminin. After 2 hours, an additional 475 uL of cortical media was added and the cells returned to the incubator. Exposure starts at day 0 of plating and is continued over twelve days of network development until the experiment is terminated. Cells are fed with fresh medium on DIV 5 and 9, following the recordings on those days. The entire volume of media in the well is exchanged and any vehicle or compound treatment is renewed. Complete details are found in OP-NHEERL/ISTD/SBB/TJS/2015-03-r0 (available on request, email shafer.tim@epa.gov). Measurement of the electrical activity is non-invasive, and recordings can be made from the same plate over multiple different days of the culture. In cortical neurons, this allows for the measurement of extracellular action potentials over the period during which networks form in the MEA plate.

Row | SMILES | AC50 | outcome
1 | [Cl-].[Cl-].[Hg+2] | 0.539 µM (active) | 
2 | Clc1ccc(C(c2ccc(Cl)cc2)C(Cl)Cl)cc1 | 6.19 µM (active) | 
3 | CC(C)(O)c1cnn2c(-c3ccc(F)c(-c4c(F)cccc4C#N)c3)cnc2n1 | 1.98 µM (active) | 
4 | CCC[CH2][Sn]([Cl])([CH2]CCC)[CH2]CCC | 0.0406 µM (active) | 
5 | Clc1ccc(C(c2ccc(Cl)cc2)C(Cl)(Cl)Cl)cc1 | 3.96 µM (active) and 6.35 µM (active) | 
6 | ClC1=C(Cl)C2(Cl)C3C(Cl)C=CC3C1(Cl)C2(Cl)Cl (centres undefined) | 2.35 µM (active) | 
7 | OCCOCCO |  | inactive
8 | Nc1cc(Cl)cc(C(=O)O)c1Cl |  | inactive
9 | ClC1=C(Cl)[C@]2(Cl)[C@H]3[C@H]([C@@H]4C=C[C@H]3C4)[C@@]1(Cl)C2(Cl)Cl | 7.53 µM (active) | 
10 | CNC(=O)Oc1cccc2c1OC(C)(C)C2 | 15 µM (active) and 76.8 µM (active) | 
11 | CCCCOC(=O)c1ccccc1C(=O)OCc1ccccc1 | 50.5 µM (active) | 
12 | CC(C)COC(=O)c1ccccc1C(=O)OCC(C)C | 13.8 µM (active) | 
13 | COP(=S)(OC)SCN1C(=O)c2ccccc2C1=O | 32.6 µM (active) and 51.5 µM (active) | 
14 | C1=Cc2cccc3cccc1c23 |  | inactive
15 | CN(C)[C@@H]1C(=O)C(C(N)=O)=C(O)[C@@]2(O)C(=O)C3=C(O)c4c(O)cccc4[C@@](C)(O)[C@H]3C[C@@H]12 |  | inactive
16 | O=P(OCCCl)(OCCCl)OCCCl |  | inactive
17 | CC(C)(C)C(O)(CCc1ccc(Cl)cc1)Cn1cncn1 (centres undefined) | 5.5 µM (active) | 
18 | CCNS(=O)(=O)C(F)(F)C(F)(F)C(F)(F)C(F)(F)C(F)(F)C(F)(F)C(F)(F)C(F)(F)F | 15 µM (active) and 2.98 µM (active) | 
19 | COC(=O)Nc1nc2ccccc2[nH]1 | 12.5 µM (active) | 
